Bioassay records from PubChem.
aSyn 5UTR act = Activators working through SNCA 5'UTR binding (MLPCN); alpha-synuclein 5'UTR reporter, activators screen; activity score, % (tested at 7.5 µM), hits read low; 300,000 compounds, 7.1% hits; AID 1814; in the data active = activity score below about -60%
Hits are given with their value. A selection follows.

Results for COc1ccc(C(=O)Nc2nc(-c3cccs3)cs2)cc1 ?
aSyn 5UTR act: -91

Results for Cc1nc2cc3nc(C)sc3cc2s1 ?
aSyn 5UTR act: -80

How did CCCCOc1ncnc2c1[nH]c1ccc(C)cc12 do in these assays?
aSyn 5UTR act: -93

What do the screens show for `Cc1ccc(NC(=O)Cc2cccs2)cc1Cl`?
aSyn 5UTR act: -116

How did Cc1cc(CN(C)C(=O)CCc2nnc(Cc3cccc(C(F)(F)F)c3)o2)on1 do in these assays?
aSyn 5UTR act: -79.0

How did O=C(Oc1ccccc1C(=O)Nc1ccccc1)c1ccc(Br)c([N+](=O)[O-])c1 do in these assays?
aSyn 5UTR act: -120.6

What do the screens show for `CCN(CC)c1ccc(/C=N/NC(=O)c2cnccn2)cc1`?
aSyn 5UTR act: -85

What do the screens show for `O=C(CCCOc1ccccc1)Nc1nc2ccccc2[nH]1`?
aSyn 5UTR act: -115

How did CN(C)c1ccc(NC(=O)/C=C/c2ccccc2Cl)cc1 do in these assays?
aSyn 5UTR act: -161

Results for Nc1cc(N)nc(SCC(=O)N2CCc3ccccc32)n1 ?
aSyn 5UTR act: -87

What do the screens show for `CC(C)c1ccc(CNc2c([N+](=O)[O-])c(=O)oc3ccccc23)cc1`?
aSyn 5UTR act: -71

Results for COc1ccc(-c2cn3cccnc3n2)cc1Br ?
aSyn 5UTR act: -66

How did Cc1cc(NC(=O)COc2ccc(C)c(C)c2)no1 do in these assays?
aSyn 5UTR act: -61.7

How did Cc1c(C(=O)Nc2ccc3c(c2)OCO3)oc2ccccc12 do in these assays?
aSyn 5UTR act: -136.6

Results for CCOC(=O)c1ccc(NC(=S)Nc2cccc(N)n2)cc1 ?
aSyn 5UTR act: -146.8

What do the screens show for `C#CCSc1nnc(-c2ccc([N+](=O)[O-])cc2)o1`?
aSyn 5UTR act: -151

Results for Cc1ccc(-n2cc3c(=O)n(C)c(=O)n(C)c3c2)cc1C ?
aSyn 5UTR act: -107.4

Results for CCn1cc(Br)c(C(=O)Nc2sc3c(c2C(N)=O)CCCC3)n1 ?
aSyn 5UTR act: -102

How did CC(C)(C)NC(=O)COc1ccc(-c2ccccc2)cc1 do in these assays?
aSyn 5UTR act: -110

What do the screens show for `COc1cc(/C=N/NC(=O)CNc2n[nH]c(=O)[nH]c2=O)ccc1OCc1ccccc1`?
aSyn 5UTR act: -75.1

How did COc1ccccc1Nc1nc2ccccc2[nH]1 do in these assays?
aSyn 5UTR act: -119.7

How did CCOC(=O)c1sc(NC(=O)c2cccc(S(=O)(=O)N3c4ccccc4CC3C)c2)cc1C (stereo not given) do in these assays?
aSyn 5UTR act: inactive

How did Cn1ncc(Oc2ccc([N+](=O)[O-])cc2)c(Cl)c1=O do in these assays?
aSyn 5UTR act: -66

Results for Cc1cccc(Nc2ccc(NCc3ccccc3)nn2)c1 ?
aSyn 5UTR act: -110.4

How did COc1cccc2cc(C(=O)NCCc3ccccc3)oc12 do in these assays?
aSyn 5UTR act: -83.5

Results for CC(C)c1ccc(N(C(=O)c2cc3ccccc3oc2=O)C2C=CS(=O)(=O)C2)cc1 (stereo not given) ?
aSyn 5UTR act: -122.5

Results for COc1cccc(-c2nn(-c3ccccc3)cc2CO)c1 ?
aSyn 5UTR act: -127

Results for O=C(CSc1ccc(Cl)cc1)Nc1cc(-c2nc3ncccc3o2)ccc1Cl ?
aSyn 5UTR act: -74

How did O=C(NC1CCCCC1)c1cc(-c2ccccc2Cl)on1 do in these assays?
aSyn 5UTR act: -161.9

What do the screens show for `O=C(c1cccs1)c1coc2ccc(O)cc12`?
aSyn 5UTR act: -199.9

How did O=C(N/N=C/c1c[nH]c2ccccc12)c1ccc(Cl)cc1 do in these assays?
aSyn 5UTR act: -77

Results for CCN(C(=O)CSc1cc(C)c2cccc(C)c2n1)C1CCS(=O)(=O)C1 (stereo not given) ?
aSyn 5UTR act: -80

How did Cc1nc2c(-c3ccc(Cl)cc3)c(C)[nH]n2c(=O)c1Cc1ccccc1 do in these assays?
aSyn 5UTR act: inactive

What do the screens show for `COc1ccccc1C(=O)Nc1ccc(Br)cc1C`?
aSyn 5UTR act: -96.2

How did C/C(=N\NC(=O)c1ccoc1C)c1ccccc1 do in these assays?
aSyn 5UTR act: -127.4

What do the screens show for `Cc1cc2nc(-c3ccc(NC(=O)C(C)C)cc3)oc2cc1C`?
aSyn 5UTR act: -195.5

How did CS(=O)(=O)c1ccc2sc(NC(=O)c3cc4ccccc4o3)nc2c1 do in these assays?
aSyn 5UTR act: -96

How did CCOC(=O)N1CC=C2C(C#N)=C(N)C(C#N)(C#N)[C@H](c3ccc(OCC)c(OCC)c3)[C@H]2C1 do in these assays?
aSyn 5UTR act: -78

How did O=C(c1ccc(Cl)cc1)c1cnc2ccccn12 do in these assays?
aSyn 5UTR act: -126

Results for CCCCSc1nnc2c(n1)[nH]c1ccccc12 ?
aSyn 5UTR act: -135

Results for Cc1cnc(NC(=O)CSc2nnc(-c3ccccc3)o2)s1 ?
aSyn 5UTR act: -139

Results for Cc1cc(C(=O)CSc2nc3ccccc3o2)c(C)n1CC1CCCO1 (stereo not given) ?
aSyn 5UTR act: -138

Results for C/C(=N/N=C/c1ccccc1O)c1ccccc1O ?
aSyn 5UTR act: -240

How did CC(Cc1cccs1)NC(=O)c1cccs1 (stereo not given) do in these assays?
aSyn 5UTR act: -80

How did CC(C)CCNc1nnnc2c1sc1nc(N3CCOCC3)c3c(c12)CC(C)(C)SC3 do in these assays?
aSyn 5UTR act: inactive

What do the screens show for `Cc1ccc(Nc2nc(COC(=O)COc3ccc(C=O)cc3)cs2)cc1`?
aSyn 5UTR act: -107

How did COc1ccccc1C1CC(=O)Nc2cc(C)c(C)cc21 (stereo not given) do in these assays?
aSyn 5UTR act: inactive

What do the screens show for `COc1ccccc1-c1nn2c(-c3ccco3)nnc2s1`?
aSyn 5UTR act: -196

Results for Cc1cc(C)cc(OCCn2nnc3ccccc32)c1 ?
aSyn 5UTR act: -126

How did COc1ccc(OCc2cc(C(=O)N(C)CCC3CCOCC3)no2)c(Cl)c1 do in these assays?
aSyn 5UTR act: -75

Results for CC1CCc2sc(NC(=S)NC(=O)c3ccccc3)c(C#N)c2C1 (stereo not given) ?
aSyn 5UTR act: -141

How did O=C(CSc1ccc(Cl)cc1)Nc1cccc(-c2nc3ccccc3[nH]2)c1 do in these assays?
aSyn 5UTR act: -89.3

How did CCSc1ncc(/C=N/Nc2ccccc2)n1C do in these assays?
aSyn 5UTR act: -109.0

What do the screens show for `c1ccc(CNc2ncnc3c2ncn3C2CCCCO2)cc1` (stereo not given)?
aSyn 5UTR act: -104

How did O=C(c1ccco1)N1CCCC(Nc2ccc3c(c2)OCCO3)C1 (stereo not given) do in these assays?
aSyn 5UTR act: -79

How did O=C(CSc1nc2ccc(Cl)cc2[nH]1)c1ccc2c(c1)OCO2 do in these assays?
aSyn 5UTR act: -67

Results for Cc1ccc(C(=O)Nn2cnc3ccccc3c2=O)cc1C ?
aSyn 5UTR act: -115

What do the screens show for `O=C(N/N=C/c1c[nH]c2ccccc12)c1cc(-c2ccccc2)n[nH]1`?
aSyn 5UTR act: -72

What do the screens show for `Cc1ccc(-c2nc3ncccc3o2)cc1N`?
aSyn 5UTR act: -106

Results for CCc1nnc(NC(=O)c2ccc(S(=O)(=O)N(C)c3ccccc3)cc2)o1 ?
aSyn 5UTR act: inactive

How did Nc1ccccc1Nc1cc(-c2ccccc2)[nH]n1 do in these assays?
aSyn 5UTR act: -170.7

Results for CCC(=O)Nc1cc(NC(=O)CSc2ncc(-c3ccc(F)cc3)n2Cc2ccco2)ccc1C ?
aSyn 5UTR act: -225.7

Results for C=CCOc1c(CNc2cccc(C(=O)O)c2)cccc1OC ?
aSyn 5UTR act: -78.2

How did c1ccc2c(Oc3ccc4c(c3)OCO4)nncc2c1 do in these assays?
aSyn 5UTR act: -71

How did Cc1sc2ncnc(N=Nc3c(O)[nH]c4ccccc34)c2c1C do in these assays?
aSyn 5UTR act: -141

What do the screens show for `Cc1[nH]c2ccccc2c1/C=C/C(=O)c1ccccc1`?
aSyn 5UTR act: -64

What do the screens show for `COc1ccc(NC(=S)Nc2ccccn2)cc1`?
aSyn 5UTR act: -168

Results for Cc1cc2c(cc1C)C(c1cc(Br)ccc1F)CC(=O)N2 (stereo not given) ?
aSyn 5UTR act: inactive
